According to the supplement of paper PMC12532568:

Key:
[1] = test system: Danio rerio larvae Tg(actc1b:ZsGreen-LC3), 3 dpf; test: LC3 puncta relative area vs vehicle, without NH4Cl (log2 fold change); higher = more autophagosomes; conditions: 10 µM; treatment time 16 h; NH4Cl: none
Procedure: (§1)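 Transgenic Tg(actc1b:ZsGreen-map1lc3) zebrafish larvae (2 dpf) were treated for 16 h with Tocris library compounds at 10 µM (n = 12 larvae per compound). Skeletal-muscle LC3 puncta area relative to body area was measured by high-content confocal imaging before and after 4 h of 100 mM NH4Cl (autophagic flux), normalised to vehicle (DMSO), and reported as log2 fold change.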

[2] = test system: Danio rerio larvae Tg(actc1b:ZsGreen-LC3), 3 dpf; test: LC3 puncta relative area vs vehicle, with NH4Cl (autophagic flux) (log2 fold change); higher = more autophagy; conditions: 10 µM; treatment time 16 h; NH4Cl: + 100 mM, 4 h
Procedure: as §1

O=C(NCCN1CCCCC1)c1ccc(I)cc1 [N-[2-(Piperidinylamino)ethyl]-4-iodobenzamide]
LC3 puncta (log2) [1]: 0.492

C1COC(NC(C2CC2)C2CC2)=N1 [Rilmenidine hemifumarate]
LC3 puncta (log2) [2]: 0.305
